{"source": "ChEMBL document CHEMBL4888484", "about": "“Replenishing the malaria drug discovery pipeline: Screening and hit evaluation of the MMV Hit Generation Library 1 (HGL1) against asexual blood stage Plasmodium falciparum ,using a nano luciferase reporter read-out” (2022)", "note": "The campaign covered roughly 4,800 compounds. About 410 (8.5%) showed an effect of 50% or more. Shown is part of a subset that was picked to be rich in strong results.", "data": [{"system": "Plasmodium falciparum", "assay": "Confirmatory screen in NF54 pLDH assay, in single point, at 2uM, 72h", "assay_type": "functional, Erythrocyte", "settings": "timepoint 72 hour", "units": {"% Inhibition": "%"}, "values": [{"smiles": "CC1CC(Nc2ncnc3cc(Br)ccc23)CCN1C", "note": "(centres undefined)", "% Inhibition": 95}, {"smiles": "O=c1c2ccccc2nc2cc(-c3ccc(O)cc3)c(-c3ccccc3)nn12", "% Inhibition": 28}, {"smiles": "Cc1ccc(CN2CCN(C[C@@H](O)Cn3c4ccccc4n4c(=O)cc(C)c(C#N)c34)CC2)c(C)c1", "% Inhibition": 96}, {"smiles": "CN(C)c1ccc(C2OCC3(CCC4(COC(c5ccc(N(C)C)cc5)OC4)O3)CO2)cc1", "note": "(centres undefined)", "% Inhibition": -5}, {"smiles": "N#Cc1cccc(-c2n[nH]c3c2CN(c2ccc(-c4ccccc4)nn2)CC3)c1", "% Inhibition": 100}, {"smiles": "COc1ccc(CNC(=O)c2sc(Nc3ccc(C)cc3C)nc2C)c(OC)c1", "% Inhibition": -2}, {"smiles": "Cc1noc(-c2csc(-c3c[nH]cn3)n2)n1", "% Inhibition": -1}, {"smiles": "Cc1cccc(Nc2nc(-c3cnc(N4CCN(C)CC4)nc3C)cc(=O)[nH]2)c1", "% Inhibition": 4}, {"smiles": "Cc1cc(C)n(CCC(=O)N2CC[C@H](c3nc(C4CCOCC4)no3)C2)n1", "% Inhibition": 9}, {"smiles": "COc1cccc(Oc2nc(N3CCN(C)CC3)nc3c2CN(C(=O)Nc2ccccc2)CC3)c1", "% Inhibition": 10}, {"smiles": "CC(C)C(=O)N1CC[C@H](CC(=O)NCc2ccncc2)C1", "% Inhibition": 5}, {"smiles": "COc1cccc(NC(=O)c2ccc3c(c2)N(C)[C@@H]2CCCCCN2C3=O)c1", "% Inhibition": 9}, {"smiles": "CO[C@@H](CNC(=O)c1nc2n(n1)-c1ccccc1S(=O)(=O)N2)c1ccccc1", "% Inhibition": 0}, {"smiles": "OCC#Cc1ncc(C(F)(F)F)cc1Cl", "% Inhibition": -19}, {"smiles": "Cc1cc([C@H](Nc2ccccn2)c2ccccc2)c(NC(=O)c2ccccc2)s1", "% Inhibition": 3}, {"smiles": "O=C(N[C@@H](Cn1nccn1)c1ccccc1)c1cc(Br)ccc1Cl", "% Inhibition": 75}, {"smiles": "Cc1nnc2sc(-c3cnn(-c4ccccn4)c3C(F)(F)F)nn12", "% Inhibition": -4}, {"smiles": "Cc1cc(Br)cc(N[C@H](c2cccnc2)c2ncc[nH]2)c1", "% Inhibition": 6}, {"smiles": "COc1c(Cl)cc(Cl)cc1C#N", "% Inhibition": -17}, {"smiles": "CCn1c(=O)c(N2CCC(C(=O)NCCCc3ccccc3)CC2)nc2cccnc21", "% Inhibition": -22}, {"smiles": "COc1ccc(-n2ncc3c(NCCNC(=O)c4ccccc4Cl)nc(C)nc32)cc1", "% Inhibition": -27}, {"smiles": "Cc1noc(OCCc2ccccc2)n1", "% Inhibition": 11}, {"smiles": "O=c1[nH]c(=O)n(Cc2nc(-c3ccco3)no2)cc1Cl", "% Inhibition": 3}, {"smiles": "COc1ccc(F)c(NC(=O)N(CCO)C(C)C)c1", "% Inhibition": 10}, {"smiles": "CCn1cc(S(=O)(=O)N(C)Cc2nn(CC)cc2Cl)cn1", "% Inhibition": 8}, {"smiles": "Cc1cc2nnc(-c3nc4ccccc4[nH]3)c(N)n2n1", "% Inhibition": -2}, {"smiles": "COc1ccc(-c2nccn3cc(C(=O)N4CCCCCC4)nc23)cc1", "% Inhibition": 4}, {"smiles": "CC(CC1OCC(C[N+]2(Cc3ccccc3)CCCCC2)O1)CC(C)(C)C", "note": "(centres undefined)", "% Inhibition": 56}, {"smiles": "CC1CCCCC1OCCN1CCOCC1C(N)=O", "note": "(centres undefined)", "% Inhibition": 7}, {"smiles": "Cc1ccc(NCc2ccc(OCc3cccc4ccccc34)c(Br)c2)cc1", "% Inhibition": 11}, {"smiles": "O=C(NCCc1ccc(O)cc1)c1ccc2n[nH]c(=O)n2c1", "% Inhibition": -20}, {"smiles": "O=C(c1[nH]nc(C2CC2)c1Br)N1CCC12CCC2", "% Inhibition": -3}, {"smiles": "Cc1ccc2c(c1)c1c(n2S(=O)(=O)c2ccc(C(C)(C)C)cc2)CCCN(C)C1", "% Inhibition": 94}, {"smiles": "c1ccc2cc(-c3ccc4ccccc4n3)ccc2c1", "% Inhibition": 16}, {"smiles": "Cc1cc(NC(=O)c2ccccn2)n(-c2nc3ccccc3o2)n1", "% Inhibition": 93}, {"smiles": "Cc1cc(CCC(=O)Nc2nnn[nH]2)ccc1Br", "% Inhibition": 10}, {"smiles": "C#C[C@H](C)OC(=O)c1cccc(Nc2cnccn2)c1", "% Inhibition": 10}, {"smiles": "COc1ccc(-c2noc(CCn3c(=O)[nH]c4cc5c(cc4c3=O)OCO5)n2)c(OC)c1", "% Inhibition": 6}, {"smiles": "CN(C)c1ccc(CNC2CCCCCC2)cc1", "% Inhibition": -13}, {"smiles": "CCn1cc([C@H](CC(=O)N2CCN(Cc3ccc4c(c3)OCO4)CC2)c2cccc(OC)c2)c2ccccc21", "% Inhibition": 2}, {"smiles": "CCn1ncc(C(=O)n2nc(C)cc2C)c1C", "% Inhibition": 10}, {"smiles": "COc1cccc(C(=O)c2c[nH]c(C(=O)NCc3cccc(C(F)(F)F)c3)c2)c1", "% Inhibition": 6}, {"smiles": "COC1CCCCC1NC(=O)c1ccc(-c2noc(C(F)(F)F)n2)cc1", "note": "(centres undefined)", "% Inhibition": 8}, {"smiles": "CCOc1cc(C(=O)Nc2ccc3nc4c(c(Nc5ccc(OC)c(OC)c5)c3c2)CCCC4)cc(OCC)c1OCC", "% Inhibition": 103}, {"smiles": "COc1ccc([C@@H]2C=C(c3ccc(Cl)cc3)N=C3NC(NC(=O)c4ccccc4OC)=NN32)cc1", "% Inhibition": 89}, {"smiles": "Cc1nn(Cc2cccc(F)c2)c(C)c1NC(=O)c1cccc(COc2ccc(Br)cc2)c1", "% Inhibition": 16}, {"smiles": "CC(C(=O)Nc1nccs1)N1CCCC(c2ccn[nH]2)C1", "note": "(centres undefined)", "% Inhibition": 45}, {"smiles": "O=C(N[C@H]1CCOC1=O)OCc1ccccc1", "% Inhibition": -4}, {"smiles": "CCN(CC)c1ccc(C(=O)Nc2ccc3nc(N4CCCC4)cc(C)c3c2)cc1", "% Inhibition": 93}]}]}
